Values joined by “and” are separate entries in the source; they are usually repeats but may differ in a detail not shown here. Identical values can stand only once. The whole screen tested about 220,000 compounds, of which about 3,300 (1.5%) were called active. This is one part of a sample in which actives are shown more often than they occur.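 The calls were made as follows: active = compounds that cut the protein-peptide binding signal by more than 50% relative to plate controls in a single-dose test; inactive = the rest.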
biological target: Induced myeloid leukemia cell differentiation protein Mcl-1 (Homo sapiens) (UniProt Q07820); assay: disruptors of Mcl-1 and Noxa BH3 peptide – biochemical, TR-FRET, 1536-well, primary screen (AID 1022); conditions: TR-FRET Mcl-1/Noxa peptide binding, 2 h; at 21.7 µM; stronger effect = higher value;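 also: His-tagged Mcl-1 with rhodamine Noxa BH3 peptide and terbium anti-His antibody; 0% = Mcl-1 plus Noxa peptide wells and 100% = peptide-only wells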
Sequence (Q07820 whole entry, looked up): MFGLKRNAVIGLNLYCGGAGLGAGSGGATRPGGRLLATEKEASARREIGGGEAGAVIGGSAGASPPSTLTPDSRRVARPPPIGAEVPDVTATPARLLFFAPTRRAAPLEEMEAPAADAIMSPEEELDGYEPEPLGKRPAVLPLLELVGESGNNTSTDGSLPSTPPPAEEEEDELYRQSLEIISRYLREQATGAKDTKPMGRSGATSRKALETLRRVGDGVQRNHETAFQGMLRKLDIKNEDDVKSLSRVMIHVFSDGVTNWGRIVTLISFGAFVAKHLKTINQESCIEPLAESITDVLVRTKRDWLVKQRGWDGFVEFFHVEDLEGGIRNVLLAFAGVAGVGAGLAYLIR

Row | Compound | inhibition
1 | COc1cc(C(=S)NC2CCCCC2)ccc1O | 14.7% (inactive)
2 | CC(=O)NC1C(OCc2ccccc2)OC(COC(C)=O)C(OC(C)=O)C1OC(C)=O (centres undefined) | 10.8% (inactive)
3 | COc1ccc(N2C(=O)C3C(C2=O)C(C(=O)c2ccccc2)N2CCCC32)cc1 (centres undefined) | 2.44% (inactive)
4 | CCc1nnc(NC(=O)/C=C/c2ccc(C)o2)s1 | 19.4% (inactive)
5 | Cc1ccc(-c2c[n+](CC(=O)Nc3ccccc3)c3n2CCC3)cc1 | -9.73% (inactive)
6 | O=C(Nc1ccc(F)cc1F)N1CCCN(CCOc2ccccc2)CC1 | 9.38% (inactive)
7 | O=C(COC(=O)/C=C/c1ccc2c(c1)OCO2)NC1CCS(=O)(=O)C1 (centres undefined) | 16% (inactive)
8 | O=C(Nc1ccc(Cl)cc1)N1CCc2[nH]c3ccccc3c2C1 | 104% (active)
9 | O=[N+]([O-])c1cc(Br)c(O)c(/C=N/Nc2nc3ccccc3s2)c1 | 79.4% (active)
10 | CC[C@H]1CN2CCc3cc(OC)c(OC)cc3[C@@H]2C[C@@H]1C[C@H]1NCCc2cc(OC)c(OC)cc21 | 22.4% (inactive)
11 | Brc1ccc2c(c1)[C@H]1OCC[C@H]1[C@@H](c1cccs1)N2 | -3.81% (inactive)
12 | O=C(COc1ccccc1[N+](=O)[O-])N/N=C/c1ccc[nH]1 | -5.33% (inactive)
13 | CCC(=O)N1CCCc2ccccc21 | -6.7% (inactive)
14 | Nc1nc(SCc2ccccc2Cl)n[nH]1 | -21.7% (inactive)
15 | O=C(N/N=C/c1ccc([N+](=O)[O-])o1)c1cn(-c2ccccc2)nc1-c1ccc(F)cc1 | 65.5% (active)
16 | O=C(O)CC1=C(Nc2ccccc2)C(=O)N(c2ccccc2)C1c1ccc(Cl)cc1 (centres undefined) | -6.85% (inactive)
17 | CCOC(=O)C1=NN(c2ccc(Cl)cc2)/C(=C/C2=NCCc3cc(OC)c(OC)cc32)S1 | 1.42% (inactive)
18 | COc1ccc(Nc2cc(Cl)ccc2C(=O)O)cn1 | 11% (inactive)
19 | Cc1ccc(C)c2c1cc(C)c1nnc(SCC(=O)Nc3cccc(C(=O)O)c3)n12 | 4.65% (inactive)
20 | CC(C)(C)NC(=O)NCc1ccco1 | 8.79% (inactive)

Row | Compound | inhibition
21 | COc1ccccc1Cn1c(CO)nc2ccccc21 | 7.12% (inactive)
22 | COc1ccc(CC(=O)Nc2ccccc2NC(=O)c2ccco2)cc1OC | 36.8% (inactive)
23 | CN(C)S(=O)(=O)c1cccc(-c2nn(-c3ccccc3)cc2/C=C2\SC(=S)N(CC(=O)O)C2=O)c1 | 74.1% (active)
24 | Cc1cc(=O)[nH]c(=S)[nH]1 | 4.28% (inactive)
25 | COc1ccccc1CNC(=O)Cn1c(=O)oc2cc(Cl)ccc21 | -8.08% (inactive)
26 | Nc1ncc(-c2cc3ccccc3oc2=O)s1 | 21.7% (inactive)
27 | S=c1[nH]nc(-c2ccccc2)n1/N=C/c1c[nH]c2ccccc12 | 13.7% (inactive)
28 | COc1ccc(CN2CCOC2=O)cc1OC | 6.85% (inactive)
29 | COc1cc(OC)c(-n2cc(-c3ccc(Cl)cc3)[nH]c2=O)cc1Cl | 55.4% (active)
30 | COC(C[C@H](O)CC(=O)COCc1ccccc1)OC | 3.71% (inactive)
31 | O=C(Cn1nnc(-c2ccccc2)n1)NCc1ccccc1 | -34.6% (inactive)
32 | CCOc1ccc(N=C2NC(=O)S/C2=C\c2ccc(O)cc2)cc1 | 98.8% (active)
33 | O=C(Cn1c[n+](CC(=O)c2ccc([N+](=O)[O-])cc2)cn1)c1ccc([N+](=O)[O-])cc1 | 27.4% (inactive) and -7.77% (inactive)
34 | Cc1ccc(N=Nc2c(C)[nH]n(-c3ccccc3)c2=O)cc1 | 23.8% (inactive)
35 | CCc1ccc(NC(=O)Cn2nc(C)c([N+](=O)[O-])c2C)cc1 | 3.69% (inactive)
36 | COc1cccc(OC)c1CN(C)C(=O)c1cnccc1C(F)(F)F | -21.5% (inactive)
37 | Cc1coc2c(O)cc3c(c12)OC1(N2CCCCC2)C(=O)NCCCC31 (centres undefined) | 62.4% (active)
38 | COc1cc(C(F)(F)F)nc2c(Br)c(C(C)(C)C)nn12 | 7.39% (inactive)
39 | COCCn1nnnc1C(c1cc2ccc(OC)cc2[nH]c1=O)N1CCc2ccccc2C1 (centres undefined) | 58.9% (active)
40 | COc1ccc(C(=O)CSc2nnc(COc3ccccc3)n2Cc2ccco2)cc1 | 17.5% (inactive)

Row | Compound | inhibition
41 | NC1=NC(=O)S/C1=C\c1ccc(O)cc1 | 12.7% (inactive)
42 | COc1ccc(OC)c(C(=O)c2ccc(Cl)cc2)c1 | 6.99% (inactive)
43 | CCN1C(=O)/C(=c2\s/c(=C3\Sc4ccccc4N3C)c(=O)n2C)N(C)C1=S | 46.4% (inactive)
44 | CCN(/N=C/c1ccccc1)c1cc(=O)n(C)c(=O)[nH]1 | 21% (inactive)
45 | CC(=O)Nc1ccc(C(=O)/C=C/c2ccc[nH]2)cc1 | 15.7% (inactive)
46 | CCN(CC)C(=O)CSc1nc2ccccc2o1 | 7.79% (inactive)
47 | O=[N+]([O-])c1cc(S(=O)(=O)Nc2cccc(Cl)c2)ccc1N=Nc1c(O)[nH]c2ccccc12 | 71.3% (active)
48 | CCOc1cc(/C=C(\C#N)c2nc(-c3cccs3)c(NC(C)=O)s2)ccc1O | 24.5% (inactive)
49 | CC1=C(C)CC2C(=O)N(c3cccc4ccccc34)C(=O)C2C1 (centres undefined) | 53.5% (active)
50 | Cc1c(C)c(C)c2[nH]c(=S)[nH]c2c1C | 2.53% (inactive)
51 | NC(=O)c1c(Nc2nc3c(F)cccc3s2)sc2c1CCCC2 | 94.4% (active)
52 | COc1ccc(-c2csc(Nc3ccccn3)n2)cc1 | 19.1% (inactive)
53 | O=C(Nc1ccccc1)N1CCN(C2c3ccccc3-c3ccccc32)CC1 | -0.05% (inactive)
54 | CCn1c(=O)c2cc(C(=O)Nc3cccc(C(C)=O)c3)sc2c2ccccc21 | -88.5% (inactive)
55 | N=C1/C(=C/c2cccn2-c2cccc([N+](=O)[O-])c2)C(=O)N=C2SC=CN12 | 64.6% (active)
56 | Cc1cc(N2CCN(c3ccc(F)cc3)CC2)n2ncnc2n1 | -1.64% (inactive)
57 | Cc1ccccc1Cn1c2ccccc2c2cnn(CC(=O)NCc3ccco3)c(=O)c21 | 6.08% (inactive)
58 | O=C(NCCc1c[nH]c2ccc(Cl)cc12)c1ccc([N+](=O)[O-])cc1 | 27.8% (inactive)
59 | CCOC(=O)c1sc2nc(C)[nH]c(=O)c2c1C | -7.23% (inactive)
